Measured values as given in PubChem BioAssay.
A number with no mark means an inactive call. Activity calls are given as the source filed them.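 The calls were made as follows, unless noted: active = mean inhibition above 46.5%, the solvent-only control mean plus 3 SD; inactive = the rest.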

What was measured:
[1] = biological target: Nuclear receptor coactivator 3 (Homo sapiens) (UniProt Q9Y6Q9); experiment: NCOA3 GAL4-fusion reporter inhibition – cell-based, luminescence, quadruplicate, confirmation (AID 588792;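 active = mean inhibition over 43.08%, the solvent-only control mean plus 3 SD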;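 also: 0% = DMSO treated cells and 100% = gossypol at 36 µM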); conditions: HEK293 GAL4-SRC3 luciferase reporter, at 3.6 µM, hits give high values
Nuclear receptor coactivator 3 (Homo sapiens), sequence (Q9Y6Q9 whole entry, looked up, the tested form may be a part): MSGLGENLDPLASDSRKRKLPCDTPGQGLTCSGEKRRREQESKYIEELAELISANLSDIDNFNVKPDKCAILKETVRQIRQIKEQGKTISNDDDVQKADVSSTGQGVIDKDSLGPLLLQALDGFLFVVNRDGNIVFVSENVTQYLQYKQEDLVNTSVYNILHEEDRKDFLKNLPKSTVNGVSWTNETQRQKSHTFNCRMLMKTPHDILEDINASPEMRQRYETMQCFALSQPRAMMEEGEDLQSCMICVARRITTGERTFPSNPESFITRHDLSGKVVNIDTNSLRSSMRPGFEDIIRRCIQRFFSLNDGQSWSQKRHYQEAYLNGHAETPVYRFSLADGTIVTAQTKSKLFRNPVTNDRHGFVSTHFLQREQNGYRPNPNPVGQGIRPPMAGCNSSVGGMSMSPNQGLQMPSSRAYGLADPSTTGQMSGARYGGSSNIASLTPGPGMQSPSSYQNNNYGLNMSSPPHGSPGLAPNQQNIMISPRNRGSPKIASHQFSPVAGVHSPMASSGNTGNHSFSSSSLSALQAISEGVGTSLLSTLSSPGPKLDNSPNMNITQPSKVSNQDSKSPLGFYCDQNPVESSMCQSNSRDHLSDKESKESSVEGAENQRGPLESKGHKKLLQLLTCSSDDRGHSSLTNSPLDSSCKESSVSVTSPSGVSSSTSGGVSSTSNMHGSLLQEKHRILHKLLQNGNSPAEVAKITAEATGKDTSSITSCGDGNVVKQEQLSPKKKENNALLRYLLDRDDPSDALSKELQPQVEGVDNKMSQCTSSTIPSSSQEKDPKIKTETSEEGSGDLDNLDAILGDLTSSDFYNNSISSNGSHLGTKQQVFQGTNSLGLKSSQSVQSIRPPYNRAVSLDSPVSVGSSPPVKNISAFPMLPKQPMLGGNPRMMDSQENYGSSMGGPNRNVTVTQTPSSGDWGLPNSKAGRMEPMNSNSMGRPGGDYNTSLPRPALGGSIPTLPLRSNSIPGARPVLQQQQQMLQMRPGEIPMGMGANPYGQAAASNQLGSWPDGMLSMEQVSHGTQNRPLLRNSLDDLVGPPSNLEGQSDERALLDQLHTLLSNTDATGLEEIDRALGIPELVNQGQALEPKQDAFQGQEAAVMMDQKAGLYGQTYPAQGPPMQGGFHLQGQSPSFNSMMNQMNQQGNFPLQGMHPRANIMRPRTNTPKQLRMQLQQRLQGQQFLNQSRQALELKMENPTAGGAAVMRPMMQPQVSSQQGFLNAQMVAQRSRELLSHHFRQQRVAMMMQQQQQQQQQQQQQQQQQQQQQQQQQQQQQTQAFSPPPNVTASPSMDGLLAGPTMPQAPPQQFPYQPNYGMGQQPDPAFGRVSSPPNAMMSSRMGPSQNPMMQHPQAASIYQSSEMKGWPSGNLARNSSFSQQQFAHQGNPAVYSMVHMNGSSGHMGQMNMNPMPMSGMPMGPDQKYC

[2] = tested on: transactivating tegument protein VP16 (Human herpesvirus 1), Gal4-VP16 luciferase reporter; experiment: repression of VP16-driven luciferase reporter – cell-based, luminescence, high throughput, counter-screen for SRC3 inhibitor project (AID 588794; in the data active = inhibition above about 30%); conditions: mammalian cells, at 3.6 µM, hits give high values
[3] = tested on: transactivating tegument protein VP16 (Human herpesvirus 1); experiment: compounds suppressing VP16-driven luciferase signal – cell-based, luminescence, single concentration, counter-screen for SRC2 inhibitor project (AID 652007; in the data active = inhibition above about 36%); conditions: cell-based VP16 transactivation luciferase reporter, at 8.9 µM, hits give high values
[4] = biological target: Nuclear receptor coactivator 2 (Homo sapiens) (UniProt Q15596); experiment: inhibition of GAL4-SRC2 driven luciferase expression – cell-based, luminescence, HEK293, triplicate, confirmation (AID 652008); conditions: HEK293 GAL4-SRC2 luciferase reporter, at 8.9 µM, hits give high values;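 also: 0% = DMSO-treated cells and 100% = Gossypol at 36 µM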
Nuclear receptor coactivator 2 (Homo sapiens), sequence (Q15596 whole entry, looked up, the tested form may be a part): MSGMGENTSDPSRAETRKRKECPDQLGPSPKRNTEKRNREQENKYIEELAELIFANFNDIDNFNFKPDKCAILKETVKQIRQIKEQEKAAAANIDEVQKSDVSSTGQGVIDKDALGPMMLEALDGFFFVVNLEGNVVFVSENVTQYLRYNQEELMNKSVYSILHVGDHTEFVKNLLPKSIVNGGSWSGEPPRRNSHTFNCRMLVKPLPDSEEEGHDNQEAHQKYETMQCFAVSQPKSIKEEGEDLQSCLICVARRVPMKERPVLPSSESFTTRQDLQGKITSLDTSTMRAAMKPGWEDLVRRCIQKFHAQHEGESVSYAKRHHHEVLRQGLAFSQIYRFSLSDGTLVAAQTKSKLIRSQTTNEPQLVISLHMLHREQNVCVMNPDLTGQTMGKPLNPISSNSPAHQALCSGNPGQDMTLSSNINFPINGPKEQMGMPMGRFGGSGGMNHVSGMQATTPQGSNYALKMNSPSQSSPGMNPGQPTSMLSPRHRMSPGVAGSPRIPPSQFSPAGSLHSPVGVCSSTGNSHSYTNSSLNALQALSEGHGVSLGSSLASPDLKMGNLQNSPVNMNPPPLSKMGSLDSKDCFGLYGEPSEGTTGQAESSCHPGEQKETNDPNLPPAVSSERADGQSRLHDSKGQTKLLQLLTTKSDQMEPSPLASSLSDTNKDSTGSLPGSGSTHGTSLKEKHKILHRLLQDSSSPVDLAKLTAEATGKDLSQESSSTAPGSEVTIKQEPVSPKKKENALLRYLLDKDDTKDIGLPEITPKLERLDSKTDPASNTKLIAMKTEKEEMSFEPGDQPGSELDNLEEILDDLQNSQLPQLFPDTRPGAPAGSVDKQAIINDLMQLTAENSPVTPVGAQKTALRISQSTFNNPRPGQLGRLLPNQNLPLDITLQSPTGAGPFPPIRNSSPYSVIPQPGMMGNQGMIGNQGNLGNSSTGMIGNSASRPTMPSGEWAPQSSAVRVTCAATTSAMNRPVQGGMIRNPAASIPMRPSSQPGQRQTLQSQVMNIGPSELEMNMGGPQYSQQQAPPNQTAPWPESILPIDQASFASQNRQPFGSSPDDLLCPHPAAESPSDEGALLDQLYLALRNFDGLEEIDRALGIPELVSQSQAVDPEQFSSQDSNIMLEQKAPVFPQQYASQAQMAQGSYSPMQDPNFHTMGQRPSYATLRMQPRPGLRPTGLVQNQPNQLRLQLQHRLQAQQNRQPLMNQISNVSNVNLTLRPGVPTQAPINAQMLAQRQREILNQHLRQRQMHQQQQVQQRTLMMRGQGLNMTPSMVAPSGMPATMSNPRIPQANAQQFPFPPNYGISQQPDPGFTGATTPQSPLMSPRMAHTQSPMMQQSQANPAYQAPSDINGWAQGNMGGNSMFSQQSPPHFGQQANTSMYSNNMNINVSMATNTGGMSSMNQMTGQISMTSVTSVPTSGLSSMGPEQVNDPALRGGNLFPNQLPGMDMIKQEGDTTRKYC

Compound | inhibition [1] | inhibition [2] | inhibition [3] | inhibition [4]
COc1ccc(COC(=O)C2=C(C)NC(=O)NC2c2ccc(OC)cc2)cc1 (stereo unspecified) | 11.2% | 20.8% | 12% | 33%
CCc1ccc(-c2nc(CS(=O)CC(=O)NCc3ccco3)c(C)o2)cc1 (stereo unspecified) | 10.8% | -12.6% | 3.28% | 56.7% (active)
CCOc1cc(/C=C/C(=O)c2ccc(C)cc2)ccc1OCC(=O)N(C)C | 24.8% | 25.1% | 16.4% | 31.6%
COc1cc(/C=C/C(=O)c2ccc(F)cc2)cc(OC)c1OC | 50.5% (active) | 34.7% (active) | 21.9% | 28.1%
COCC1CCN(C(=O)c2cc(COc3cccc4cnccc34)on2)CC1 | 11.1% | 37.7% (active) | 3.58% | 43.1%
CC1CCN(c2ccc(-c3cccs3)nn2)CC1 | 22.9% | 9.04% | 34.7% | 47.3% (active)
CCOc1ccc(C(=O)C(CCC(CN(C)C)C(=O)c2ccc(OCC)cc2)CN(C)C)cc1 (stereo unspecified) | -1.23% | 34.5% (active) | 42.6% (active) | 54.2% (active)
Cc1cccc(CN2CCN(C(=O)CCl)CC2)c1 | 31.7% | 18.2% | 38% (active) | 33.5%
COc1ccc(C(=O)C(CCC(CNC(C)(C)C)C(=O)c2ccc(OC)cc2)CNC(C)(C)C)cc1 (stereo unspecified) | -9.42% | 4.54% | 10.4% | 20.1%
